Records with an inconclusive call do not appear. Where a call stands in place of a potency, no number is given. Unmarked numbers belong to inactive results. The source made the active and inactive calls. Unless noted, the call rests on the fitted dose curve; in most records, active means well fitted curve in the direction sought with a large enough effect in the repeat runs; inconclusive means weak or mixed curves; inactive means no such curve, though single readings can be large; an effect the other way counts as inactive or inconclusive.
Legend:
[1] = qHTS assay to identify small molecule antagonists of the thyroid receptor (TR) signaling pathway - cell viability counter screen (AID 743064); further: nearly all actives have a fitted effect of over 50% in size
Summary of the method: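 Rat GH3 pituitary tumor cells stably expressing two TR response elements driving luciferase were plated, rested 4 h, then dosed with library compounds and T3 (1 nM final). After 23.5 h at 37 °C, CellTiter-Fluor was added for 30 min and fluorescence recorded.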

[2] = qHTS assay to identify small molecule antagonists of the thyroid receptor (TR) signaling pathway (AID 743065); further: nearly all actives have a fitted effect of over 55% in size
Summary of the method: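 GH3.TRE-Luc rat pituitary cells carrying two TR response elements driving luciferase were plated for 4 h, given compound plus 1 nM T3 (final), and incubated 23.5 h at 37 C. ONE-Glo luminescence measured reporter inhibition; CellTiter-Fluor fluorescence tracked cytotoxicity.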

[3] = tested on: thyroid hormone receptor (rat, GH3 cells); test: qHTS assay to identify small molecule agonists of the thyroid receptor (TR) signaling pathway (AID 743066; calls by dose curve)
[4] = biological target: Estrogen receptor (Homo sapiens) (UniProt P03372); test: qHTS assay to identify small molecule antagonists of the estrogen receptor alpha (ER-alpha) signaling pathway (AID 743069; active means well fitted curve in the direction sought with a large enough effect in the signal ratio in the repeat runs, not every such curve was filed as active; the % refers to the signal ratio)
Summary of the method: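 Screening used a UAS-driven beta-lactamase reporter integrated into HEK293 cells expressing ER-alpha, stimulated with 17beta-estradiol alongside test compounds over 18 hr at 37C; signal came from LiveBLAzer B/G FRET fluorescence.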

[5] = qHTS assay to identify small molecule antagonists of the estrogen receptor alpha (ER-alpha) signaling pathway - cell viability counter screen (AID 743074; calls by dose curve; further: nearly all actives have a fitted effect of over 45% in size)
[6] = biological target: Estrogen receptor (Homo sapiens) (UniProt P03372); test: qHTS assay to identify small molecule agonists of the estrogen receptor alpha (ER-alpha) signaling pathway (AID 743075; calls by dose curve)
[7] = biological target: Estrogen receptor (Homo sapiens) (UniProt P03372); test: qHTS assay to identify small molecule agonists of the estrogen receptor alpha (ER-alpha) signaling pathway using the BG1 cell line (AID 743079); conditions: BG1Luc4E2 cells, ERE-luciferase agonist, 22 h; activation: at 70.3 µM (top of the series); further: nearly all actives have a fitted effect of over 20% in size; further: potency means the concentration at half of the fitted maximal effect
[8] = qHTS assay to identify small molecule antagonists of the estrogen receptor alpha (ER-alpha) signaling pathway using the BG1 cell line (AID 743080; calls by dose curve;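 further: BG1 cells stimulated with 17beta-estradiol alongside compound; nearly all actives have a fitted effect of over 25% in size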)
Summary of the method: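 Readout is ONE-Glo luminescence, taken 30 min at room temperature after reagent addition, preceded by a CellTiter-Fluor viability read; BG1-Luc-4E2 cells had received compound and 17beta-estradiol for 21.5 h at 37 C.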

[9] = qHTS assay to identify small molecule antagonists of the estrogen receptor alpha (ER-alpha) signaling pathway using the BG1 cell line - cell viability counter screen (AID 743081);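 further: compound given together with 17beta-estradiol as the ER stimulus; nearly all actives have a fitted effect of over 45% in size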
Aromatase (Homo sapiens) = Aromatase (Homo sapiens) (UniProt P11511); test: qHTS assay to identify aromatase inhibitors (AID 743083); further: nearly all actives have a fitted effect of over 55% in size
[10] = qHTS assay to identify aromatase inhibitors - cell viability counter screen (AID 743084);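 further: cells stimulated with testosterone during compound exposure; nearly all actives have a fitted effect of over 55% in size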
[11] = biological target: Aryl hydrocarbon receptor (Homo sapiens) (UniProt P35869); test: qHTS assay to identify small molecule that activate the aryl hydrocarbon receptor (AhR) signaling pathway (AID 743085); further: nearly all actives have a fitted effect of over 15% in size; further: potency means the concentration at half of the fitted maximal effect;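 on activation: HG2L7.5c1 human HepG2 liver cells with stably integrated DRE-driven firefly reporter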
Summary of the method: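 Compounds were tested in HepG2 hepatocellular carcinoma cells harbouring a stably integrated luciferase gene under control of 20 DREs. Increased reporter signal after 24 h treatment at 37C was taken as AhR activation.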

[12] = qHTS assay to identify small molecule that activate the aryl hydrocarbon receptor (AhR) signaling pathway - cell viability counter screen (AID 743086);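 further: HepG2 liver cells carrying the AhR DRE luciferase reporter; nearly all actives have a fitted effect of over 45% in size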
Summary of the method: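 HepG2-AhR-luc (HG2L7.5c1) cells, 4000/well, were preincubated 5 h at 37C, exposed to compound in qHTS format for 24 hr at 37C, then given CellTiter-Fluor for 30 min; viability was read as fluorescence in the reporter wells.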

[13] = biological target: Peroxisome proliferator-activated receptor gamma (Homo sapiens) (UniProt P37231); test: qHTS assay to identify small molecule agonists of the peroxisome proliferator-activated receptor gamma (PPARg) signaling pathway (AID 743094; active means well fitted activation curve with a large enough effect in the signal ratio in the repeat runs, not every such curve was filed as active; the % refers to the signal ratio)
Summary of the method: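 Agonist activity was taken from a beta-lactamase reporter (FRET substrate, 1 h at room temperature) in HEK293H cells carrying a PPARg UAS-bla construct. Compounds in DMSO were incubated 17 h at 37C after a 5 h cell pre-incubation.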

[14] = qHTS assay to identify small molecule phospholipidosis (PLD) inducers (AID 1259344; active means well fitted curve in the direction sought with a large enough effect; an effect the other way counts as inactive or inconclusive)
Summary of the method: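 Cells (HepG2, 900 per well) attach for 4 h, receive LipidTOX Red and compound together, incubate 24 h at 37 C, are fixed 30 min with paraformaldehyde/Hoechst, then imaged at one site per well.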

[15] = biological target: Nuclear receptor subfamily 1 group I member 2 (Rattus norvegicus) (UniProt Q9R1A7); test: Rat pregnane X receptor (rPXR) activation by small molecules, qHTS assay (AID 1346983); conditions: rPXR luciferase reporter cells, One-Glo luminescence, 24 h; max activation: hits give high values; further: nearly all actives have a fitted effect of over 20% in size; further: potency means the concentration at half of the fitted maximal effect
Summary of the method: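 Cell-based rPXR luciferase reporter assay, 2,000 cells per well, rested 5hr at 37 C before compound addition in DMSO, then 24 hr at 37 C. One-Glo reagent was added and luminescence read after 30 min at room temperature.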

[16] = biological target: Nuclear receptor subfamily 1 group I member 2 (Homo sapiens) (UniProt O75469); test: CYP3A4 induction through human pregnane X receptor (PXR) by small molecules, qHTS assay (AID 1346984); further: nearly all actives have a fitted effect of over 40% in size; further: potency means the concentration at half of the fitted maximal effect
Summary of the method: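 Read-out is luminescence after One-Glo addition, following a 3 hr, 37C incubation with Luciferin-IPA CYP3A4 substrate (3uM final). Before that, compounds were on DPX-2 cells (HepG2 co-transfected with PXR element plus CYP3A4-promoter luciferase) for 24 hr at 37C.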

[17] = biological target: Nuclear receptor subfamily 1 group I member 2 (Homo sapiens) (UniProt O75469); test: Human pregnane X receptor (PXR) activation by small molecules, qHTS assay (AID 1346985); further: nearly all actives have a fitted effect of over 40% in size
Summary of the method: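 DPX-2 cells (HepG2 co-transfected with a PXR response element and a CYP3A4-promoter luciferase construct) were seeded at 2,000 per well, rested 5 hr at 37C, then exposed to DMSO-dissolved compounds for 24 hr. Activation was read as luciferase luminescence.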

Sequence of Peroxisome proliferator-activated receptor gamma (Homo sapiens) (P37231 whole entry, looked up): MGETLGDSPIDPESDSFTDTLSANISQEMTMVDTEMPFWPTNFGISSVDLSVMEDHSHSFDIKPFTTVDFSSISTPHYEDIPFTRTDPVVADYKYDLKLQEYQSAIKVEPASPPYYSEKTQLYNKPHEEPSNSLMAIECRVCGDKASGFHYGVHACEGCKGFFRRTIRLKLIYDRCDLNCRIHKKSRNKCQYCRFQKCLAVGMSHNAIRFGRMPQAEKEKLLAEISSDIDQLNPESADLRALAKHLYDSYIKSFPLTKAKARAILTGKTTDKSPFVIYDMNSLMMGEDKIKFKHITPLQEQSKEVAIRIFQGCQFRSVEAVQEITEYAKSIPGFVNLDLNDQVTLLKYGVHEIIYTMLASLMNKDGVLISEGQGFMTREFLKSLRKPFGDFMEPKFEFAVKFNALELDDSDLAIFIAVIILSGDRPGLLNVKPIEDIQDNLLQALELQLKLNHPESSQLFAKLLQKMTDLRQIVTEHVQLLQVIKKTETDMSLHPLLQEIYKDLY
Sequence of Estrogen receptor (Homo sapiens) (P03372 whole entry, looked up): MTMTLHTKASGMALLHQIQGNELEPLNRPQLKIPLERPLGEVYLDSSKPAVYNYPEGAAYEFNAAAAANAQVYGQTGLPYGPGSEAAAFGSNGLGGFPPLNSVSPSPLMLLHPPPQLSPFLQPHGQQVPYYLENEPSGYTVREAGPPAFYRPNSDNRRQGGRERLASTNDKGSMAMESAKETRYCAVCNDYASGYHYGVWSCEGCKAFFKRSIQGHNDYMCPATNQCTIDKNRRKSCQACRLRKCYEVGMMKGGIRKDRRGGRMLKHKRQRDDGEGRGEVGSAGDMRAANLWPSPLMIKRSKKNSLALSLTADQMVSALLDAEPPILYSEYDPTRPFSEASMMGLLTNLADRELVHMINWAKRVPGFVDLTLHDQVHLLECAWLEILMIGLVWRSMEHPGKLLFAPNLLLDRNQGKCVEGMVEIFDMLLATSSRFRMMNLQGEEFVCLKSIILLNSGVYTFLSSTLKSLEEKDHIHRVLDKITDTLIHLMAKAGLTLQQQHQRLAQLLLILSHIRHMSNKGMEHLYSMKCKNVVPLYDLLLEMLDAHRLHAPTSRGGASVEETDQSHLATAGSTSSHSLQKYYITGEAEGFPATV
Sequence of Aromatase (Homo sapiens) (P11511 whole entry, looked up): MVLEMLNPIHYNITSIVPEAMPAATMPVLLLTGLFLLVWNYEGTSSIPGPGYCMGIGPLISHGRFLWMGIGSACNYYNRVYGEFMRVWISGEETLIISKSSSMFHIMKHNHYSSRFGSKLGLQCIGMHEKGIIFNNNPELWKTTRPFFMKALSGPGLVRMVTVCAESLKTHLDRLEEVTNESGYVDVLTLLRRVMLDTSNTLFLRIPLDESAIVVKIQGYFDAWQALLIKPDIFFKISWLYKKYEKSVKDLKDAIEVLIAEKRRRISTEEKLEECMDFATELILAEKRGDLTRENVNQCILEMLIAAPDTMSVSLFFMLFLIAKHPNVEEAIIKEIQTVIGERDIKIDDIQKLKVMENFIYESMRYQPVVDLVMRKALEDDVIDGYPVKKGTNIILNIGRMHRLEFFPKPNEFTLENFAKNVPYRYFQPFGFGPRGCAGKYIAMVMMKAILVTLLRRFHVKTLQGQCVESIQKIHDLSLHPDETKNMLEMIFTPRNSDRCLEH
Sequence of Aryl hydrocarbon receptor (Homo sapiens) (P35869 whole entry, looked up): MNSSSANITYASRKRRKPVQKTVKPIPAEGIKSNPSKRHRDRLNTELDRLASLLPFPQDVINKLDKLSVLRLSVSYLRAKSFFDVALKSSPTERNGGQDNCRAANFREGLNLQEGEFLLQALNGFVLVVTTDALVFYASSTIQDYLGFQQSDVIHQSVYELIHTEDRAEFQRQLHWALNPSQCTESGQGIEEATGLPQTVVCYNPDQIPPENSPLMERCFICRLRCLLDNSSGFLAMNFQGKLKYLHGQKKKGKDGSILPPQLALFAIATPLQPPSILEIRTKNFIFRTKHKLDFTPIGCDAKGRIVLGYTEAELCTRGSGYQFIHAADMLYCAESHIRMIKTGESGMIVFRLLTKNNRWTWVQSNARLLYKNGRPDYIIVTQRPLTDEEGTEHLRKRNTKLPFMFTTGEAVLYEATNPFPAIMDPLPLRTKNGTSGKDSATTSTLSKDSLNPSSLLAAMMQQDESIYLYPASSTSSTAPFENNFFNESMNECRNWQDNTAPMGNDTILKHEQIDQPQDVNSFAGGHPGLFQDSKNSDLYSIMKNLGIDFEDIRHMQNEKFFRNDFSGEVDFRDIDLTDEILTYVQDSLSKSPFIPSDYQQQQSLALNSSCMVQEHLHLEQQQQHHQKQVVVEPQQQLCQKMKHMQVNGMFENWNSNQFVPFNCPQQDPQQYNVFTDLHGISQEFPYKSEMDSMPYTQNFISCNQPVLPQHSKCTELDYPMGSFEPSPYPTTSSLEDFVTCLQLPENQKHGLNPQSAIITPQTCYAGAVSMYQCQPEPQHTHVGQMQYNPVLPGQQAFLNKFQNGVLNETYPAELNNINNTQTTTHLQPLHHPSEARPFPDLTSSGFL
Sequence of Nuclear receptor subfamily 1 group I member 2 (Rattus norvegicus) (Q9R1A7 whole entry, looked up): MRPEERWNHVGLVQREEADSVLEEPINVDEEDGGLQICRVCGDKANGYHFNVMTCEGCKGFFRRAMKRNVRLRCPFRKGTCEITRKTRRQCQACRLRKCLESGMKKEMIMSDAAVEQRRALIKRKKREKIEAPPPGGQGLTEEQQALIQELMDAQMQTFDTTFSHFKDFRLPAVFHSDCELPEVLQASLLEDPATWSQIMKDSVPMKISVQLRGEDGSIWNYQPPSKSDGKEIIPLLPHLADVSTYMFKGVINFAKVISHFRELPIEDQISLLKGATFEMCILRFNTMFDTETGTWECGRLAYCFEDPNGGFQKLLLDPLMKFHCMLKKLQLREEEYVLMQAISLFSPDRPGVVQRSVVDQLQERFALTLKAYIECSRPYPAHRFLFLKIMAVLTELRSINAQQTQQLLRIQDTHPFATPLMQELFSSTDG

| Compound | Potency [1] | Potency [2] | Potency [3] | Potency [4] | Potency [5] | Potency [6] | Potency [7] | Potency [8] | Potency [9] | Potency (Aromatase (Homo sapiens)) | Potency [10] | Potency [11] | Potency [12] | Potency [13] | Potency [14] | max activation [15] | Potency [16] | Potency [17] | Potency [15] |
| --- | --- | --- | --- | --- | --- | --- | --- | --- | --- | --- | --- | --- | --- | --- | --- | --- | --- | --- | --- |
| C=CCN1CCCC1CNC(=O)c1cc(S(N)(=O)=O)cc(OC)c1OC (centres undefined) | inactive | inactive | inactive | inactive | inactive | inactive | inactive | inactive | inactive | inactive | inactive | inactive | inactive | inactive | inactive | -5.9% | 14.1 µM (active) | – | – |
| COc1ccc(C[C@H](C)NC[C@@H](O)c2ccc(O)c(NC=O)c2)cc1 | – | – | inactive | inactive | inactive | inactive | inactive | inactive | – | – | inactive | inactive | inactive | inactive | inactive | -1.02% | inactive | inactive | – |
| CC(C)(C)C(=O)OCOC(=O)[C@@H]1N2C(=O)[C@@H](N=CN3CCCCCC3)[C@H]2SC1(C)C | – | – | – | inactive | inactive | inactive | inactive | – | – | inactive | – | – | inactive | inactive | inactive | -0.301% | inactive | inactive | – |
| CC(C)(C)NCC(O)c1ccc(O)c(CO)n1 (centres undefined) | – | inactive | inactive | – | inactive | – | – | – | inactive | – | – | – | inactive | – | inactive | -0.193% | inactive | inactive | – |
| CO[C@H]1C[C@@H]2CC[C@@H](C)[C@@](O)(O2)C(=O)C(=O)N2CCCC[C@H]2C(=O)O[C@H]([C@H](C)C[C@@H]2CC[C@@H](OC(=O)C(C)(CO)CO)[C@H](OC)C2)CC(=O)[C@H](C)/C=C(\C)[C@@H](O)[C@@H](OC)C(=O)[C@H](C)C[C@H](C)/C=C/C=C/C=C/1C | – | – | – | – | inactive | inactive | 23.7 µM (active) | inactive | inactive | inactive | inactive | inactive | inactive | inactive | inactive | 0.976% | inactive | inactive | – |
| OC[C@@H](O)C(O)[C@H](O)CO | inactive | inactive | inactive | – | inactive | – | – | – | inactive | inactive | inactive | inactive | inactive | inactive | inactive | -1.82% | inactive | – | – |
| CCC(=O)O[C@]1(C(=O)CCl)[C@@H](C)C[C@H]2[C@@H]3C[C@H](F)C4=CC(=O)C=C[C@]4(C)[C@@]3(F)[C@@H](O)C[C@@]21C | inactive | – | inactive | – | inactive | – | – | – | inactive | inactive | inactive | 3.35 µM (active) | inactive | – | inactive | – | 1.58 µM (active) | – | 447 nM (active) |

From PubChem BioAssay (Tox21)
